# Activity calls are given as the source filed them. Rule for the calls: active = hit-call score of the fitted dose curve at least 0.9, where 1 is the maximum; inactive = score below 0.9.
# Experiments:
# Conditions in all cases: mRNA level, 48 h; actives raise or lower the signal
# [1] = read-out: Fatty acid synthase (Homo sapiens) (UniProt P49327); assay: LTEA_HepaRG_FASN: Life Technologies and Expression Analysis (LTEA) Assay for Fatty Acid Synthase (FASN) using HepaRG (AID 2283448);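 for AC50: differentiated human HepaRG liver cells in serum-free induction medium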
# In short: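 HepaRG, 48 h exposure, 8-pt half-log series top 100 uM, 0.5% DMSO vehicle, duplicates. Readout: FASN transcript by Fluidigm qRT-PCR; housekeeping-normalized; bidirectional curve fit vs DMSO baseline.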
# [2] = read-out: Cyclin Dependent Kinase Inhibitor 1A (CDKN1A), CDKN1A (gene 1026); assay: LTEA_HepaRG_CDKN1A: Life Technologies and Expression Analysis (LTEA) Assay for Cyclin Dependent Kinase Inhibitor 1A (CDKN1A) using HepaRG (AID 2283450)
# In short: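 Expression quantified by Fluidigm qRT-PCR with ACTB, GAPDH and POLR2A normalization, fitted bidirectionally against 0.5% DMSO. Cells: HepaRG, plated 48 h then treated 48 h in serum-free induction medium, top concentration 100 uM with half-log dilutions.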
# [3] = read-out: Cyclin D1 (CCND1), CCND1 (gene 595); assay: LTEA_HepaRG_CCND1: Life Technologies and Expression Analysis (LTEA) Assay for Cyclin D1 (CCND1) using HepaRG (AID 2283451)
# In short: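 Expression of CCND1 was quantified by qRT-PCR on Fluidigm arrays using ACTB, GAPDH and POLR2A as reference genes. HepaRG cultures, plated 48 h beforehand, were dosed for 48 h at up to 100 uM (half-log, 8 points) in 0.5% DMSO.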
# [4] = read-out: catalase (CAT), CAT (gene 847); assay: LTEA_HepaRG_CAT: Life Technologies and Expression Analysis (LTEA) Assay for catalase (CAT) using HepaRG (AID 2283452)
# In short: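 HepaRG cells in serum-free induction medium, 0.5% DMSO vehicle, exposed 48 h in duplicate over 8 half-log concentrations from 100 uM. CAT mRNA measured by qRT-PCR, normalized to ACTB, GAPDH, POLR2A; bidirectional fit versus DMSO.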
# [5] = read-out: flavin-containing dimethylaniline monooxygenases 3 (FMO3), FMO3 (gene 2328); assay: LTEA_HepaRG_FMO3: Life Technologies and Expression Analysis (LTEA) Assay for flavin-containing dimethylaniline monooxygenases 3 (FMO3) using HepaRG (AID 2283453)
# In short: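 Eight-point concentration-response in serum-free HepaRG cultures (top 100 uM, 0.5% DMSO, 48 h). Read-out: FMO3 mRNA level normalized to three endogenous control genes, fitted bidirectionally versus vehicle.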
# [6] = read-out: Cytochrome P450 (CYP1A1), CYP1A1 (gene 1543); assay: LTEA_HepaRG_CYP1A1: Life Technologies and Expression Analysis (LTEA) Assay for Cytochrome P450 (CYP1A1) using HepaRG (AID 2283454)
# In short: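 CYP1A1 transcript levels measured by Fluidigm qRT-PCR against three housekeeping genes, 48 h after chemical dosing of human HepaRG cells (highest concentration 100 uM, half-log steps, 0.5% DMSO vehicle). Gain or loss of signal fitted relative to DMSO.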
# [7] = read-out: CFLAR gene, CFLAR (gene 8837); assay: LTEA_HepaRG_CFLAR: Life Technologies and Expression Analysis (LTEA) Assay for CFLAR gene using HepaRG (AID 2283455)
# In short: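 qRT-PCR read-out (Fluidigm/TaqMan) of CFLAR mRNA, normalized to three housekeeping genes, in differentiated human HepaRG cells after 48 h chemical exposure; 8-point half-log series from 100 uM in 0.5% DMSO; bidirectional curve fitting versus DMSO.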
# [8] = read-out: Forkhead box O1 (FOXO1), FOXO1 (gene 2308); assay: LTEA_HepaRG_FOXO1: Life Technologies and Expression Analysis (LTEA) Assay for Forkhead box O1 (FOXO1) using HepaRG (AID 2283456)
# In short: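 HepaRG, 48 h exposure, 8-pt half-log series from 100 uM in 0.5% DMSO, duplicates; Fluidigm qRT-PCR mRNA, housekeeping-normalised; bidirectional fit vs DMSO baseline.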
# [9] = read-out: growth arrest and DNA damage 45 (GADD45A), GADD45A (gene 1647); assay: LTEA_HepaRG_GADD45A: Life Technologies and Expression Analysis (LTEA) Assay for growth arrest and DNA damage 45 (GADD45A) using HepaRG (AID 2283458)
# In short: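 HepaRG, 48 h exposure, 8 conc. (top 100 uM, half-log steps), 0.5% DMSO vehicle, duplicates. Read-out: qRT-PCR mRNA level, housekeeping-normalized (ACTB/GAPDH/POLR2A). Curves fit bidirectionally vs DMSO baseline.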
# [10] = read-out: Forkhead box O3 (FOXO3), FOXO3 (gene 2309); assay: LTEA_HepaRG_FOXO3: Life Technologies and Expression Analysis (LTEA) Assay for Forkhead box O3 (FOXO3) using HepaRG (AID 2283459)
# In short: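 qRT-PCR readout of FOXO3 transcript, normalized to three housekeeping genes (ACTB, GAPDH, POLR2A); gain or loss fitted against 0.5% DMSO vehicle. HepaRG cells, 48 h chemical exposure, 8-point half-log series, top 100 uM.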
# [11] = read-out: ABC Transporter (ABCB1), ABCB1 (gene 5243); assay: LTEA_HepaRG_ABCB1: Life Technologies and Expression Analysis (LTEA) Assay for ABC Transporter (ABCB1) using HepaRG (AID 2283460)
# In short: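 HepaRG, 48 h exposure, 8-pt half-log series from 100 uM, 0.5% DMSO vehicle, duplicates. Readout: ABCB1 transcript by Fluidigm TaqMan qRT-PCR, housekeeping-normalized; bidirectional curve fit vs DMSO baseline.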
# [12] = read-out: ABC Transporter (ABCC3), ABCC3 (gene 8714); assay: LTEA_HepaRG_ABCC3: Life Technologies and Expression Analysis (LTEA) Assay for ABC Transporter (ABCC3) using HepaRG (AID 2283462)
# In short: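 Transcript level by TaqMan qRT-PCR, normalised to three housekeeping genes, fitted in both directions relative to vehicle. Chemicals tested in duplicate at eight half-log concentrations up to 100 uM for 48 h on HepaRG cells (0.5% DMSO).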
# [13] = read-out: ABC Transporter (ABCB11), ABCB11 (gene 8647); assay: LTEA_HepaRG_ABCB11: Life Technologies and Expression Analysis (LTEA) Assay for ABC Transporter (ABCB11) using HepaRG (AID 2283463)
# In short: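 HepaRG, 48 h exposure, 8-pt half-log CRC top 100 uM, 0.5% DMSO vehicle, duplicates. Readout: TaqMan qRT-PCR of ABCB11 mRNA, housekeeping-normalized (ACTB/GAPDH/POLR2A). Bidirectional fit vs DMSO baseline.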
# [14] = read-out: ABC Transporter (ABCC2), ABCC2 (gene 1244); assay: LTEA_HepaRG_ABCC2: Life Technologies and Expression Analysis (LTEA) Assay for ABC Transporter (ABCC2) using HepaRG (AID 2283464)
# In short: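 Endpoint is ABCC2 transcript level from qRT-PCR, normalized to three housekeeping genes and fitted bidirectionally relative to DMSO. Human HepaRG cells received test chemical for 48 h at up to 100 uM (8 points, half-log steps, 0.5% DMSO), duplicate wells.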
# [15] = read-out: ATP-citrate lyase (ACLY), ACLY (gene 47); assay: LTEA_HepaRG_ACLY: Life Technologies and Expression Analysis (LTEA) Assay for ATP-citrate lyase (ACLY) using HepaRG (AID 2283466)
# In short: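 qRT-PCR readout of ACLY transcript after 48 h chemical treatment of HepaRG cells; expression normalized to three housekeeping genes. Eight-point half-log series, highest 100 uM, 0.5% DMSO vehicle. Gain or loss fitted against DMSO baseline.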
# [16] = read-out: Peroxisomal acyl-coenzyme A oxidase 1 (ACOX1) gene, ACOX1 (gene 51); assay: LTEA_HepaRG_ACOX1: Life Technologies and Expression Analysis (LTEA) Assay for Peroxisomal acyl-coenzyme A oxidase 1 (ACOX1) gene using HepaRG (AID 2283467)
# In short: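 HepaRG, 48 h chemical exposure, 8-pt half-log series from 100 uM top, 0.5% DMSO vehicle, duplicates. Readout: ACOX1 mRNA by Fluidigm qRT-PCR, housekeeping-normalized; bidirectional fit vs DMSO baseline.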
# [17] = read-out: Cyclin D2 (CCND2), CCND2 (gene 894); assay: LTEA_HepaRG_CCND2: Life Technologies and Expression Analysis (LTEA) Assay for Cyclin D2 (CCND2) using HepaRG (AID 2283449);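 note: CCND2 transcript measured by TaqMan qRT-PCR and normalised to three housekeeping genes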
# In short: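 HepaRG, 48 h dosing, 8-pt half-log curve from 100 uM, 0.5% DMSO; duplicate wells. Readout: CCND2 transcript by microfluidic qRT-PCR, housekeeping-normalised; bidirectional fit vs DMSO baseline.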
# [18] = read-out: Broad substrate specificity ATP-binding cassette transporter ABCG2 (Homo sapiens) (UniProt Q9UNQ0); assay: LTEA_HepaRG_ABCG2: Life Technologies and Expression Analysis (LTEA) Assay for ABC Transporter (ABCG2) using HepaRG (AID 2283465)
# In short: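 HepaRG, 48 h exposure, 8-pt half-log series from 100 uM, 0.5% DMSO vehicle, duplicates. Readout: ABCG2 transcript by qRT-PCR (Fluidigm array), housekeeping-normalized; bidirectional curve fit relative to DMSO baseline.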
# Fatty acid synthase (Homo sapiens), sequence (P49327 whole entry, looked up): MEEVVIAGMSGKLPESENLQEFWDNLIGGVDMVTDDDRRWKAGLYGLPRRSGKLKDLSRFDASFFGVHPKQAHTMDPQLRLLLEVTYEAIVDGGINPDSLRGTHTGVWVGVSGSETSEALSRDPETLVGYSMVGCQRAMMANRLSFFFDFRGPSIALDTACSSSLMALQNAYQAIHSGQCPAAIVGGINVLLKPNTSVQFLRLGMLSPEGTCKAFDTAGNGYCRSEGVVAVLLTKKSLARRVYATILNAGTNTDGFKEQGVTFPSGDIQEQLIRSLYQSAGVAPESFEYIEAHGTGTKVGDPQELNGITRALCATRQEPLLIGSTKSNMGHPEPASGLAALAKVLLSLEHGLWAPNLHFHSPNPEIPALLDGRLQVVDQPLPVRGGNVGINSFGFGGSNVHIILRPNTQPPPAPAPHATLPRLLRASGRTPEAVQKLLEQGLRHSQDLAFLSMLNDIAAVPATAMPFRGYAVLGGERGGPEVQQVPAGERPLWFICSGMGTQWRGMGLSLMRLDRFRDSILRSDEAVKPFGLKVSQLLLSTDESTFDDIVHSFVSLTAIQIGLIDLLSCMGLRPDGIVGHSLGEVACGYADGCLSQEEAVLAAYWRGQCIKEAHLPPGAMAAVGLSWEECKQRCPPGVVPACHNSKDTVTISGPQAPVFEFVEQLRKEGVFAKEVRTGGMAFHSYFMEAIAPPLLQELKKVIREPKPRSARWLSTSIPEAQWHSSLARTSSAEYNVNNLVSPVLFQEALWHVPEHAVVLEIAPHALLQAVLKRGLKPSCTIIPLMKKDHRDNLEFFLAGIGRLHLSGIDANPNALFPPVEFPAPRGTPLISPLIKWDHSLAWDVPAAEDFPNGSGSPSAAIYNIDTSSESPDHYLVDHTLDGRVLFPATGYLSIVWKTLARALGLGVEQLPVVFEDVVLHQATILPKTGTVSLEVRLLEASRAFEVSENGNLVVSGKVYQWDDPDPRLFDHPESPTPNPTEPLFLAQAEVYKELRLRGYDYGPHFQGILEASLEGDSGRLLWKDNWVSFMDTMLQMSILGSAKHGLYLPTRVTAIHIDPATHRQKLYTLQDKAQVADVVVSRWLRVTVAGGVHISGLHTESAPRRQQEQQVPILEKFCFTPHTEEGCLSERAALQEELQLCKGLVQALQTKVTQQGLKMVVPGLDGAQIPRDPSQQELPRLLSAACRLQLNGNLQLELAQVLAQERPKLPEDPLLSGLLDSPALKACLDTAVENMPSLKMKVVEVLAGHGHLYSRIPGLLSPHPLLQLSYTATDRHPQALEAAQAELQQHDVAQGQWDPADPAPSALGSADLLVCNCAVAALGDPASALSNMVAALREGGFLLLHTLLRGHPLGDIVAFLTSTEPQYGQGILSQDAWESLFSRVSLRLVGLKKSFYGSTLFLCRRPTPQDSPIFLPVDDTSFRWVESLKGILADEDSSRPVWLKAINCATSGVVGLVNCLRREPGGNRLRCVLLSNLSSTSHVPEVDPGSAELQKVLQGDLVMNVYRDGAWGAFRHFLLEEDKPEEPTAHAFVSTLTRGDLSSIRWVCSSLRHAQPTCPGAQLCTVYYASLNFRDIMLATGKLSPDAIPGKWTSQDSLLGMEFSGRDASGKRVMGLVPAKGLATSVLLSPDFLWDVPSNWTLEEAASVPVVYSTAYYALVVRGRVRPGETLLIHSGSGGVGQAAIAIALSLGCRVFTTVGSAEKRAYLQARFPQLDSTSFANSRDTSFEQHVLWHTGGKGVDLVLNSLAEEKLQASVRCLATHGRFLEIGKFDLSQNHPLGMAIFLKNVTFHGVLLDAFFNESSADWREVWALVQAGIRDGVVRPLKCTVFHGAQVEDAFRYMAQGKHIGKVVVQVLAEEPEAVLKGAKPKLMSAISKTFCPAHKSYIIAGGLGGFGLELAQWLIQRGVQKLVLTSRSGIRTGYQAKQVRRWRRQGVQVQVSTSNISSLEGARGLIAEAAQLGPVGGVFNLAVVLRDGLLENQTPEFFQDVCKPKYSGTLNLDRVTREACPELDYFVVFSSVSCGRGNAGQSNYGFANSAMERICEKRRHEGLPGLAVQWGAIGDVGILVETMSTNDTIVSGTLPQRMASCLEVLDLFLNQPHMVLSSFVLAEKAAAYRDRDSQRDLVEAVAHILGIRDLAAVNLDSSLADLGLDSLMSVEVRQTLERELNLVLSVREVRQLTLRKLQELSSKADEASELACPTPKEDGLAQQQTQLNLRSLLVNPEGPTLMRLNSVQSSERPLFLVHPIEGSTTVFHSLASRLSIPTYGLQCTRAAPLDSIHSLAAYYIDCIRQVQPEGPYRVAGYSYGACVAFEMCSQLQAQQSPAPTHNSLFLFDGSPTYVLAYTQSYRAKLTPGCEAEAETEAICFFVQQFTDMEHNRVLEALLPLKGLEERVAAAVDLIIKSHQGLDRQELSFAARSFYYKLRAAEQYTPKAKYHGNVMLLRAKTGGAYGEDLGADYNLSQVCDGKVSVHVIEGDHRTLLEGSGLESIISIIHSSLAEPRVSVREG
# Broad substrate specificity ATP-binding cassette transporter ABCG2 (Homo sapiens), sequence (Q9UNQ0 whole entry, looked up): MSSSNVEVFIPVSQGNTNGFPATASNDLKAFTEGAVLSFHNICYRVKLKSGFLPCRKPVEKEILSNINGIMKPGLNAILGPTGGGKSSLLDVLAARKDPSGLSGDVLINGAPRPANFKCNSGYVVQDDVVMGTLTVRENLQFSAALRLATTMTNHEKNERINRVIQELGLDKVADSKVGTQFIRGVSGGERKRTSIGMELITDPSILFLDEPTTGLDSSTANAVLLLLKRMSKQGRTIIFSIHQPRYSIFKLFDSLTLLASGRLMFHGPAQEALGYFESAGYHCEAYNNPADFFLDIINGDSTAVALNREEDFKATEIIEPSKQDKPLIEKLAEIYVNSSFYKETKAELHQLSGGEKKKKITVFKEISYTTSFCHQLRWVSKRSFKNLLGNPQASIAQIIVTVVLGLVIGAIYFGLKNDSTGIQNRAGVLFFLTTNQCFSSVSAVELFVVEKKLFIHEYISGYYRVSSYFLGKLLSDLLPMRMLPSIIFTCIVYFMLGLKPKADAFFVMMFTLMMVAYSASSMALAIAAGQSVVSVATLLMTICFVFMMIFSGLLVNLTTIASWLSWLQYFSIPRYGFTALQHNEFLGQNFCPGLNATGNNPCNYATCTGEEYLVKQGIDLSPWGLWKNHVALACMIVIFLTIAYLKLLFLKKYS
smiles,measurement,setting,value
CC(C)(C)c1cccc(C(C)(C)C)c1O,outcome,[1],inactive
same,outcome,[2],inactive
same,outcome,[3],inactive
same,outcome,[4],inactive
same,outcome,[5],inactive
same,outcome,[6],inactive
same,outcome,[7],inactive
same,outcome,[8],inactive
same,outcome,[9],inactive
same,outcome,[10],inactive
same,outcome,[11],inactive
same,outcome,[12],inactive
same,outcome,[13],inactive
same,outcome,[14],inactive
same,outcome,[15],inactive
same,outcome,[16],inactive
CCCOC(=O)c1ccc(O)cc1,outcome,[17],inactive
same,outcome,[2],inactive
same,outcome,[3],inactive
same,outcome,[4],inactive
same,outcome,[5],inactive
same,outcome,[6],inactive
same,outcome,[7],inactive
same,outcome,[8],inactive
same,outcome,[9],inactive
same,outcome,[10],inactive
same,outcome,[11],inactive
same,outcome,[12],inactive
same,outcome,[13],inactive
same,outcome,[14],inactive
same,outcome,[15],inactive
same,outcome,[16],inactive
CC1=C(/C=C/C(C)=C/C=C/C(C)=C/C(=O)O)C(C)(C)CCC1,outcome,[17],inactive
same,outcome,[2],inactive
same,outcome,[3],inactive
same,AC50,[4],9.37 µM (active)
same,AC50,[6],35.9 µM (active)
same,AC50,[7],5.84 µM (active)
same,outcome,[8],inactive
same,outcome,[9],inactive
same,outcome,[10],inactive
same,AC50,[11],0.81 µM (active)
same,outcome,[12],inactive
same,AC50,[13],29.4 µM (active)
same,outcome,[14],inactive
same,AC50,[18],3.14 µM (active)
same,outcome,[15],inactive
same,outcome,[16],inactive
CN1CCN(c2ccccc2/C=C2\SCCN(c3ccc(Cl)c(Cl)c3)C2=O)CC1,outcome,[1],inactive
same,outcome,[17],inactive
same,outcome,[2],inactive
same,outcome,[3],inactive
same,outcome,[4],inactive
same,AC50,[6],1.56 µM (active)
same,outcome,[7],inactive
same,AC50,[8],90.3 µM (active)
same,outcome,[9],inactive
same,AC50,[10],69 µM (active)
same,outcome,[11],inactive
same,AC50,[12],11.5 µM (active)
same,AC50,[13],22.5 µM (active)
same,outcome,[14],inactive
same,outcome,[15],inactive
same,outcome,[16],inactive
CCCCCCCCCCCCc1ccccc1S(=O)(=O)O,AC50,[1],74.5 µM (active)
same,outcome,[17],inactive
same,outcome,[2],inactive
same,outcome,[3],inactive
same,AC50,[4],88.9 µM (active)
same,AC50,[6],30.6 µM (active)
same,outcome,[7],inactive
same,AC50,[8],88.4 µM (active)
same,outcome,[9],inactive
same,AC50,[10],87.9 µM (active)
same,outcome,[11],inactive
same,outcome,[12],inactive
same,AC50,[13],85.7 µM (active)
same,AC50,[14],12.3 µM (active)
same,outcome,[15],inactive
same,AC50,[16],11.7 µM (active)
CN(C)C=O,outcome,[1],inactive
same,outcome,[17],inactive
same,outcome,[2],inactive
same,outcome,[3],inactive
same,outcome,[4],inactive
same,outcome,[6],inactive
same,outcome,[7],inactive
same,outcome,[8],inactive
same,outcome,[9],inactive
same,outcome,[10],inactive
same,outcome,[11],inactive
same,outcome,[12],inactive
same,outcome,[13],inactive
same,outcome,[14],inactive
same,outcome,[15],inactive
same,outcome,[16],inactive
CC(=O)CC(C)(C)O,outcome,[1],inactive
same,outcome,[17],inactive
same,outcome,[2],inactive
same,outcome,[3],inactive
same,outcome,[4],inactive
same,outcome,[6],inactive
same,outcome,[7],inactive
same,outcome,[8],inactive
same,outcome,[9],inactive
same,outcome,[10],inactive
same,outcome,[11],inactive
same,outcome,[12],inactive
same,outcome,[13],inactive
same,outcome,[14],inactive
same,outcome,[15],inactive
same,outcome,[16],inactive
OCCC(F)(F)C(F)(F)C(F)(F)C(F)(F)C(F)(F)C(F)(F)F,outcome,[1],inactive
same,outcome,[17],inactive
same,outcome,[2],inactive
same,outcome,[3],inactive
same,outcome,[4],inactive
same,AC50,[6],84.4 µM (active)
same,outcome,[7],inactive
same,outcome,[8],inactive
same,outcome,[9],inactive
same,outcome,[10],inactive
same,outcome,[11],inactive
same,outcome,[12],inactive
same,outcome,[13],inactive
same,outcome,[14],inactive
same,outcome,[18],inactive
same,outcome,[15],inactive
same,outcome,[16],inactive
